Inconclusive results are not listed. A call without a number means that no potency is given here. More than one record can exist for a structure, and the calls need not agree. A number with no mark means an inactive call. Calls of active or inactive are those of the source. Calls come from the whole dose curve; as a rule, active = well fitted inhibition curve with a large enough effect; inconclusive = small, poorly fitted or top-dose-only effect; inactive = flat fitted curve, though single readings scatter. *1 amine or outer side, *2 acyl side, *3 side chain or, on linkers, in order; H or OH if unused. Where a SMILES comes first, the peptide text is derived from it. [ ]: non-standard residue; d: D form. X4 = CC(C)=CCc1cc(C(O)C(N[*:1])C(=O)[*:2])ccc1O
Legend:
HaCat [1] = assay: Cytotoxic Profiling of Annotated Libraries Using Quantitative High-Throughput Screening (AID 1296008); conditions: Five cell lines viability, CellTiter-Glo ATP luminescence, 48-72 h; max response: stronger effect = lower value; note: potency is the fitted concentration of half-maximal effect
Outline: (§1)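 Cells exposed to compounds for 48 or 72 hr at 37 degrees Celsius. Viability read as ATP-coupled luminescence with CellTiter-Glo after 10 min at room temperature.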

KB-3-1 = assay: as above; conditions: Five cell lines viability, CellTiter-Glo ATP luminescence, 48-72 h; max response: stronger effect = lower value
Outline: as §1

NIH3T3 [2] = assay: as above; conditions: Five cell lines viability, CellTiter-Glo ATP luminescence, 48-72 h; max response: stronger effect = lower value
Outline: as §1

NIH3T3 [3] = assay: qHTS assay to identify novel small-molecules to repurpose for Merkel cell carcinoma treatment (AID 1296009); conditions: MCC and control cell lines, CellTiter-Glo viability, 72 h; at 44.8 µM (top of the series) unless noted
Outline: (§2)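 Cells were incubated with compound for 72 hr at 37 degree celsius before CellTiter-Glo addition. Luminescence was normalized with no-cell wells as full cytotoxicity and DMSO as baseline.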

HEK293T = assay: as above; conditions: MCC and control cell lines, CellTiter-Glo viability, 72 h; at 44.8 µM (top of the series) unless noted
Outline: as §2

HACAT [4] = assay: as above; conditions: MCC and control cell lines, CellTiter-Glo viability, 72 h; series mostly up to 44.8 µM
Outline: as §2

MCC-13 = assay: as above; conditions: MCC and control cell lines, CellTiter-Glo viability, 72 h; series mostly up to 46 µM
Outline: as §2

MCC-26 = assay: as above; conditions: MCC and control cell lines, CellTiter-Glo viability, 72 h; series mostly up to 46 µM
Outline: as §2

MKL-1 = assay: as above; conditions: MCC and control cell lines, CellTiter-Glo viability, 72 h; series mostly up to 46 µM
Outline: as §2

MKL-2 = assay: as above; conditions: MCC and control cell lines, CellTiter-Glo viability, 72 h; series mostly up to 46 µM
Outline: as §2
Note: nearly all actives have a fitted effect of over 60% in size.

CCCC(=O)O[C@@H]1[C@@H]2[C@@H](OC(C)=O)[C@]3(C)C(=O)[C@H]4[C@@H](OC(C)=O)C(C)(C)C[C@H]4[C@]3(C)C(=O)[C@@]2(OC(C)=O)C[C@@H]1C
outcome (HaCat [1]): inactive | max response (KB-3-1): 8.81% | outcome (NIH3T3 [2]): inactive | outcome (NIH3T3 [3]): inactive [at 17.4 µM]

CCC(C)/C=C(C)/C=C/c1cc2c(cn1)C(=O)C(C)(OC(C)=O)C(O)=C2Cl (stereo not given)
outcome (HaCat [1]): inactive | outcome (KB-3-1): inactive | outcome (NIH3T3 [2]): inactive | outcome (NIH3T3 [3]): inactive

COc1cc(O)c2c(c1)C1=C[C@H](O)[C@@H](O)C[C@]1(C)OC2=O
max response (HaCat [1]): -2.92% | max response (KB-3-1): 9.7% | outcome (NIH3T3 [2]): inactive | outcome (HEK293T): inactive | outcome (NIH3T3 [3]): inactive

CC(C)CCC[C@@H](C)[C@H]1CC[C@H]2[C@@H]3CC(=O)[C@H]4C[C@@H](O)CC[C@]4(C)[C@H]3CC[C@]12C
outcome (HaCat [1]): inactive | max response (KB-3-1): -11.4% | Potency (HACAT [4]): inactive

COC(=O)c1cc(OC)cc(OC)c1C(=O)c1c(OC)cc2c(c1O)C1CCCC(C)(O2)O1 (stereo not given)
max response (HaCat [1]): 3.65% | outcome (KB-3-1): inactive | outcome (NIH3T3 [2]): inactive | outcome (NIH3T3 [3]): inactive [at 17.4 µM]

COC1=CC(=O)CC(C)C12Oc1cc(OC)cc(O)c1C2=O (stereo not given)
max response (HaCat [1]): 4.13% | outcome (KB-3-1): inactive | outcome (NIH3T3 [2]): inactive | outcome (NIH3T3 [3]): inactive

COC(=O)CC(C)(O)CC(=O)OCc1ccc(O[C@@H]2O[C@H](CO)[C@@H](O)[C@H](O)[C@H]2O)cc1 (stereo not given in full)
max response (HaCat [1]): 2.19% | max response (KB-3-1): 4.52% | max response (NIH3T3 [2]): -2.06% | outcome (HEK293T): inactive [at 17.4 µM]

CC[C@]12C=CCN3CC[C@@]4(c5cc([C@@]6(C(=O)OC)C[C@H]7C[C@@H](C(C)(F)F)CN(Cc8c6[nH]c6ccccc86)C7)c(OC)cc5N(C)[C@H]4[C@@](O)(C(=O)OC)[C@@H]1OC(C)=O)[C@@H]32
outcome (HaCat [1]): inactive | Potency (KB-3-1): 137 nM (active) | Potency (HACAT [4]): inactive

Cn1nnc(-c2ccc(-c3ccc(N4C[C@H](CO)OC4=O)cc3F)cn2)n1
max response (HaCat [1]): -5.65% | max response (KB-3-1): -14% | outcome (NIH3T3 [2]): inactive | outcome (NIH3T3 [3]): inactive

CNC(C)C(=O)NC(C(=O)N1CCCC1c1nc(C(=O)c2ccc(F)cc2)cs1)C1CCCCC1 (stereo not given)
outcome (HaCat [1]): inactive; activator | max response (KB-3-1): -9.35% | outcome (NIH3T3 [2]): inactive | outcome (NIH3T3 [3]): inactive

COC(=O)CC(O)CC(O)/C=C/c1c(C)ccc2c1C(O)CC(C)C2 (stereo not given)
max response (HaCat [1]): -0.771% | outcome (KB-3-1): inactive | outcome (NIH3T3 [2]): inactive | outcome (HEK293T): inactive | outcome (NIH3T3 [3]): inactive

Nc1nc2c(ncn2[C@@H]2O[C@@H]3COP(=O)(O)O[C@H]3[C@H]2O)c(=O)[nH]1
outcome (HaCat [1]): inactive | outcome (KB-3-1): inactive | Potency (HACAT [4]): inactive

COc1ccc2[nH]c3c(-c4cccc5ccccc45)nccc3c2c1
outcome (HaCat [1]): inactive | Potency (KB-3-1): 820 nM (active) | Potency (HACAT [4]): inactive

CC(C)c1ccc(CO)cc1O[C@@H]1O[C@H](CO)[C@@H](O)[C@H](O)[C@H]1O
max response (HaCat [1]): 1.11% | outcome (KB-3-1): inactive | outcome (NIH3T3 [2]): inactive | outcome (HEK293T): inactive | outcome (NIH3T3 [3]): inactive

CC(=O)O[C@@H]1[C@H](O)[C@@H](O[C@@H]2O[C@@H](C)[C@H](O[C@@H]3OC[C@@H](O)[C@H](O[C@@H]4OC[C@@H](O)[C@H](O)[C@H]4O)[C@H]3O)[C@@H](O[C@@H]3O[C@H](CO)[C@@H](O)[C@H](O)[C@H]3O)[C@H]2O)[C@H](OC(=O)[C@]23CCC(C)(C)C[C@H]2C2=CCC4[C@@]5(C)CC[C@H](O[C@@H]6O[C@H](C(=O)O)[C@@H](O)[C@H](O[C@@H]7OC[C@@H](O)[C@H](O)[C@H]7O)[C@H]6O[C@@H]6O[C@H](CO)[C@H](O)[C@H](O)[C@H]6O)[C@@](C)(C=O)C5CC[C@@]4(C)[C@]2(C)CC3)O[C@@H]1C (stereo not given in full)
max response (HaCat [1]): 0.448% | max response (KB-3-1): -1.2% | outcome (NIH3T3 [2]): inactive | outcome (NIH3T3 [3]): inactive [at 4.96 µM]

C[C@@H]1O[C@@H](O[C@H]2[C@H](OC(=O)[C@]34CCC(C)(C)C[C@H]3C3=CCC5[C@@]6(C)C[C@H](O)[C@H](O[C@@H]7O[C@H](CO)[C@@H](O)[C@H](O)[C@H]7O)[C@@](C)(CO)C6[C@H](O)C[C@@]5(C)[C@]3(C)CC4)OC[C@H](O)[C@@H]2O)[C@H](O)[C@H](O)[C@H]1O[C@@H]1OC[C@@H](O)[C@H](O[C@@H]2OC[C@](O)(CO)[C@H]2O)[C@H]1O (stereo not given in full)
max response (HaCat [1]): -1.17% | max response (KB-3-1): 3.08% | outcome (NIH3T3 [2]): inactive | outcome (NIH3T3 [3]): inactive [at 9.27 µM]

COc1c2c(c(CO)c3c1C(=O)OC3)OC1(C)CCC3(O)C(C)(C)OC(=O)CCC3(C)C1C2 (stereo not given)
max response (HaCat [1]): -24.1% | outcome (KB-3-1): inactive | max response (NIH3T3 [2]): -8.25% | outcome (HEK293T): inactive [at 17.4 µM]

CC1OC(OC2C(C)OC(OC3C(O)C(CO)OC(O[C@H]4CC[C@@]5(C)C(CC[C@]6(C)C5CC=C5C7[C@@H](C)[C@H](C)CC[C@]7(C(=O)O)CC[C@]56C(=O)O)C4(C)C)C3O)C(O)C2O)C(O)C(O)C1O (stereo not given in full)
outcome (HaCat [1]): inactive | max response (KB-3-1): 9.21% | outcome (NIH3T3 [2]): inactive | outcome (HACAT [4]): inactive [at 9.27 µM] | outcome (NIH3T3 [3]): inactive [at 9.27 µM]

C=C1C(O)CC2C(C(=O)O)=COC(O[C@@H]3O[C@H](COC(=O)/C=C/c4ccc(O)cc4)[C@@H](O)[C@H](O)[C@H]3O)C12 (stereo not given in full)
max response (HaCat [1]): -10.4% | outcome (KB-3-1): inactive | max response (NIH3T3 [2]): -4.95% | outcome (HEK293T): inactive [at 17.4 µM]

COc1ccc(N(C)c2nc(C)nc3ccccc23)cc1
outcome (HaCat [1]): inactive | Potency (KB-3-1): 5.2 nM (active) | Potency (HACAT [4]): inactive

CC1(C)CCC[C@@]2(C)C1[C@H](OC(=O)/C=C/C=C/C(=O)O)C=C1COC(=O)[C@@]12O (stereo not given in full)
outcome (HaCat [1]): inactive | max response (KB-3-1): 0.106% | outcome (NIH3T3 [2]): inactive | Potency (HACAT [4]): inactive | outcome (NIH3T3 [3]): inactive

CC(C)=CCc1cc(C(O)C2NC(=O)CNC(=O)C(Cc3c[nH]c4ccccc34)NC(=O)C3CCCN3C(=O)CNC(=O)C(C(C)C)NC(=O)CNC2=O)ccc1O (stereo not given) (cyclo(G[X4]GVGPW); configuration not given here)
max response (HaCat [1]): -16.9% | max response (KB-3-1): 5.04% | outcome (NIH3T3 [2]): inactive | outcome (NIH3T3 [3]): inactive [at 9.27 µM]

C[C@H]1Oc2cc(cnc2N)-c2c(nn(C)c2C#N)CN(C)C(=O)c2ccc(F)cc21
max response (HaCat [1]): -103% | Potency (NIH3T3 [2]): 13200 nM (active) | max response (NIH3T3 [2]): -87.5%

O=C(O)c1ccccc1NCCc1ccccc1
outcome (HaCat [1]): inactive | max response (NIH3T3 [2]): 2.83% | Potency (HACAT [4]): inactive | outcome (MCC-13): inactive | outcome (MCC-26): inactive | Potency (MKL-1): inactive | Potency (MKL-2): inactive

COc1cc2ncnc(N3CCC(Oc4cnc5ccccc5n4)C3)c2cc1OC (stereo not given)
Potency (KB-3-1): 1030 nM (active)

COc1ccc(CC2C(=O)NC(C)C(=O)N(C)C3Cc4ccc(cc4)Oc4cc(ccc4OC4OC(CO)C(O)C(O)C4O)CC(C(=O)NC(C)C(=O)NC(C)C(=O)N2C)N(C)C3=O)cc1 (stereo not given)
Potency (KB-3-1): 138 nM (active)

CCc1cccc(CC)c1NC(=O)c1nn(C)c2c1CCc1cnc(Nc3ccc(C(=O)NC4CCN(C)CC4)cc3OC(F)(F)F)nc1-2
Potency (KB-3-1): 5630 nM (active)

Cc1ccc(-c2c(C(=O)CF)n(CCCO)c3ncnc(N)c23)cc1
max response (HaCat [1]): 4.6% | max response (KB-3-1): 4.56% | outcome (HEK293T): inactive

COc1ccc(-n2[nH]c(=O)c3[nH]c4cc(Cl)ccc4c(=O)c3c2=O)c(C)c1
outcome (HaCat [1]): inactive | max response (NIH3T3 [2]): 4.85% | outcome (HEK293T): inactive

O=C(c1ccccc1)c1ccc2nc(NC(=O)c3csc(C4CCN(c5ncnc6ccsc56)CC4)n3)[nH]c2c1
Potency (KB-3-1): 8200 nM (active)

Cc1ccccc1NC(=O)Nc1ccc(CC(=O)N(C)[C@@H](CC(C)C)C(=O)NCC[C@H](NC(=O)[C@@H]2CCCN2S(=O)(=O)c2cc(Cl)cc(Cl)c2)C(=O)O)cc1
outcome (HaCat [1]): inactive | max response (NIH3T3 [2]): -5.85% | outcome (HEK293T): inactive [at 17.4 µM]

CCC(C(=O)O)c1ccc(N2Cc3ccccc3C2=O)cc1 (stereo not given)
outcome (HaCat [1]): inactive | max response (NIH3T3 [2]): 3.06% | outcome (MCC-13): inactive | outcome (MCC-26): inactive | Potency (MKL-1): inactive | Potency (MKL-2): inactive

Nc1ccccc1N
max response (HaCat [1]): 3.79% | max response (KB-3-1): -4.37% | outcome (MCC-26): inactive

Reference: PubChem BioAssay (NCATS)
